Assay results taken from ChEMBL document CHEMBL1961873, “Compounds: GSK PKIS; Assays: Nanosyn kinase panel” (2012).
“And” between values parts separate entries of the source, which are not always exact repeats. Identical values can stand only once.

Assays:
[1] = molecular target: T1, Mitogen-activated protein kinase 12 (Homo sapiens) (UniProt P53778); settings: at 1 µM;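 note: values are averaged p38gamma kinase inhibition readings, compounds tested at 1 µM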
T1 sequence (whole entry): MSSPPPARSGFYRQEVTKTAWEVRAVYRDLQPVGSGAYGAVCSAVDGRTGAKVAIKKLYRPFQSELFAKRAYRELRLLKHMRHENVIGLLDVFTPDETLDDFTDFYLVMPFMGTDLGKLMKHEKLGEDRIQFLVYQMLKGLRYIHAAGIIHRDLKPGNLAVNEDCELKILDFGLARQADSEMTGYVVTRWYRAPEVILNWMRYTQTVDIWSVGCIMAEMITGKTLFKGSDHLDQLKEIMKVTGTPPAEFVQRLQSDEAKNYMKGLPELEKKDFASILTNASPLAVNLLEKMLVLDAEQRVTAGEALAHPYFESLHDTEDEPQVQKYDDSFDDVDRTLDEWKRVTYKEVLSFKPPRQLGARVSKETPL

[2] = molecular target: SRSF protein kinase 1 (Homo sapiens) (UniProt Q96SB4); settings: at 0.1 µM
[3] = molecular target: SRSF protein kinase 1 (Homo sapiens) (UniProt Q96SB4); settings: at 1 µM
[4] = molecular target: Phosphatidylinositol 4,5-bisphosphate 3-kinase catalytic subunit alpha isoform (Homo sapiens) (UniProt P42336); settings: at 0.1 µM
[5] = molecular target: Phosphatidylinositol 4,5-bisphosphate 3-kinase catalytic subunit alpha isoform (Homo sapiens) (UniProt P42336); settings: at 1 µM
[6] = molecular target: T2, Phosphatidylinositol 4,5-bisphosphate 3-kinase catalytic subunit delta isoform (Homo sapiens) (UniProt O00329); settings: at 0.1 µM
T2 sequence (whole entry): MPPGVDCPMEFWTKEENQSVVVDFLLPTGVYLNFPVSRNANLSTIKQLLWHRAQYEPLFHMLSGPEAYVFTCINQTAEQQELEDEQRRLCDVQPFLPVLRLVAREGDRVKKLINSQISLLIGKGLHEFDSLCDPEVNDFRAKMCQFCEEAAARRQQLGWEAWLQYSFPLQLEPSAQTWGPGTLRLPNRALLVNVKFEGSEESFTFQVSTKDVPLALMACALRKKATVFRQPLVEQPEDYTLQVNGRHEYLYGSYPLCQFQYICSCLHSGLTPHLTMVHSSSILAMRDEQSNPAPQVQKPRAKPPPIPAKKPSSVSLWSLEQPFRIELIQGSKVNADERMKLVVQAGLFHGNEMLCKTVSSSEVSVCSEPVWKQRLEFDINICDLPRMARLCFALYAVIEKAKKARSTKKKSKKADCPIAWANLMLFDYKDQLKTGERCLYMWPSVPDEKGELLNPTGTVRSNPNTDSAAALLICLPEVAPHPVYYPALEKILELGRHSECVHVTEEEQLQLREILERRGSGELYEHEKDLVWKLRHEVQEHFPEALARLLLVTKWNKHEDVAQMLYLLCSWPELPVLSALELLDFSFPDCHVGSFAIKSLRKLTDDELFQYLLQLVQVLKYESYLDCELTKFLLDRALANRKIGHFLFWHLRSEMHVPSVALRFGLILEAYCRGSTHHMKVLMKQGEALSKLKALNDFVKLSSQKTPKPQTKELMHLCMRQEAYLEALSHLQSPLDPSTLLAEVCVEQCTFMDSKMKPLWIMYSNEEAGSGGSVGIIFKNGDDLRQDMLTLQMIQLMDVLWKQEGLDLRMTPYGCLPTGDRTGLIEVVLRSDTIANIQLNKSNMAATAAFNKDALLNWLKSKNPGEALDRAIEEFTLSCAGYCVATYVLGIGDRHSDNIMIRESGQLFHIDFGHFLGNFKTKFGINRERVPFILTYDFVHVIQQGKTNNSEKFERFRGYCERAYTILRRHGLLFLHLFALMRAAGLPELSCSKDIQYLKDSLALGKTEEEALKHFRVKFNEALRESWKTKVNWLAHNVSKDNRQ

[7] = molecular target: T2, Phosphatidylinositol 4,5-bisphosphate 3-kinase catalytic subunit delta isoform (Homo sapiens); settings: at 1 µM
[8] = molecular target: Phosphatidylinositol 4-kinase beta (Homo sapiens) (UniProt Q9UBF8); settings: at 0.1 µM
[9] = molecular target: Phosphatidylinositol 4-kinase beta (Homo sapiens) (UniProt Q9UBF8); settings: at 1 µM
[10] = molecular target: Sphingosine kinase 1 (Homo sapiens) (UniProt Q9NYA1); settings: at 0.1 µM;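 note: mean percent inhibition of SPHK1 activity, measured within the GSK PKIS screening panel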
Sphingosine kinase 1 (Homo sapiens), sequence (Q9NYA1 whole entry): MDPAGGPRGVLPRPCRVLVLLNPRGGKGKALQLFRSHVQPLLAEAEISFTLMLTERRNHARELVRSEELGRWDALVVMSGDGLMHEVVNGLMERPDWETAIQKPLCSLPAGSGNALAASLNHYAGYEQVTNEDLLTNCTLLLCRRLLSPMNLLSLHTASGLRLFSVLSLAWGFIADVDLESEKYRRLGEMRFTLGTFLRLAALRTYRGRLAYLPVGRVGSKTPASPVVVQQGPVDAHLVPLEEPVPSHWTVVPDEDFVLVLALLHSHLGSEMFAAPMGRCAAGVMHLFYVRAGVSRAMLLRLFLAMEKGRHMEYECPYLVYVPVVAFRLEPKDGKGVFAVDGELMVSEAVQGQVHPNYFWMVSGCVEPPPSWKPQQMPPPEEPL

Phosphatidylinositol 4-kinase beta (Homo sapiens), sequence (Q9UBF8 2-816 limits assumed): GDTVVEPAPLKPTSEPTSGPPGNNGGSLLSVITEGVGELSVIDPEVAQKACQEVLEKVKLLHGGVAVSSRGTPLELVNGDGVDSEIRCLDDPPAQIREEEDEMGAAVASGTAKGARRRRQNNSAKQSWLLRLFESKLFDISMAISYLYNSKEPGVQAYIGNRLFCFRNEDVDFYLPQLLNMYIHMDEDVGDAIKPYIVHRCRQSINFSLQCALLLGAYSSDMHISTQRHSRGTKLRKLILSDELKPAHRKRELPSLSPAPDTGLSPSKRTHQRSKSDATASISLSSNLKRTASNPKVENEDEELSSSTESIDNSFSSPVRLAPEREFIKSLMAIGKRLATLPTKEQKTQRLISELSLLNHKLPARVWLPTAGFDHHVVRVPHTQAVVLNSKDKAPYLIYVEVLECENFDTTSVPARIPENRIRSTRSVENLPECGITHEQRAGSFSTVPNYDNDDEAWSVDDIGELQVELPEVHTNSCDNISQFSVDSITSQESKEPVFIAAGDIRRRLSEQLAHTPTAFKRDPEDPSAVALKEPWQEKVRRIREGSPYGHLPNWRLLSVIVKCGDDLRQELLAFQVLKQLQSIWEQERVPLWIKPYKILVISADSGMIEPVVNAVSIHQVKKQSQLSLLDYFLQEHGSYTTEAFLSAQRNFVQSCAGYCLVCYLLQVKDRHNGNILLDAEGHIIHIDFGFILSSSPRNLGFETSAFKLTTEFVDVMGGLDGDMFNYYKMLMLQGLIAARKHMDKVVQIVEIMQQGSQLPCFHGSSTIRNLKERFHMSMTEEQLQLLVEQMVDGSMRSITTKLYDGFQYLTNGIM
Phosphatidylinositol 4,5-bisphosphate 3-kinase catalytic subunit alpha isoform (Homo sapiens), sequence (P42336 whole entry, canonical isoform): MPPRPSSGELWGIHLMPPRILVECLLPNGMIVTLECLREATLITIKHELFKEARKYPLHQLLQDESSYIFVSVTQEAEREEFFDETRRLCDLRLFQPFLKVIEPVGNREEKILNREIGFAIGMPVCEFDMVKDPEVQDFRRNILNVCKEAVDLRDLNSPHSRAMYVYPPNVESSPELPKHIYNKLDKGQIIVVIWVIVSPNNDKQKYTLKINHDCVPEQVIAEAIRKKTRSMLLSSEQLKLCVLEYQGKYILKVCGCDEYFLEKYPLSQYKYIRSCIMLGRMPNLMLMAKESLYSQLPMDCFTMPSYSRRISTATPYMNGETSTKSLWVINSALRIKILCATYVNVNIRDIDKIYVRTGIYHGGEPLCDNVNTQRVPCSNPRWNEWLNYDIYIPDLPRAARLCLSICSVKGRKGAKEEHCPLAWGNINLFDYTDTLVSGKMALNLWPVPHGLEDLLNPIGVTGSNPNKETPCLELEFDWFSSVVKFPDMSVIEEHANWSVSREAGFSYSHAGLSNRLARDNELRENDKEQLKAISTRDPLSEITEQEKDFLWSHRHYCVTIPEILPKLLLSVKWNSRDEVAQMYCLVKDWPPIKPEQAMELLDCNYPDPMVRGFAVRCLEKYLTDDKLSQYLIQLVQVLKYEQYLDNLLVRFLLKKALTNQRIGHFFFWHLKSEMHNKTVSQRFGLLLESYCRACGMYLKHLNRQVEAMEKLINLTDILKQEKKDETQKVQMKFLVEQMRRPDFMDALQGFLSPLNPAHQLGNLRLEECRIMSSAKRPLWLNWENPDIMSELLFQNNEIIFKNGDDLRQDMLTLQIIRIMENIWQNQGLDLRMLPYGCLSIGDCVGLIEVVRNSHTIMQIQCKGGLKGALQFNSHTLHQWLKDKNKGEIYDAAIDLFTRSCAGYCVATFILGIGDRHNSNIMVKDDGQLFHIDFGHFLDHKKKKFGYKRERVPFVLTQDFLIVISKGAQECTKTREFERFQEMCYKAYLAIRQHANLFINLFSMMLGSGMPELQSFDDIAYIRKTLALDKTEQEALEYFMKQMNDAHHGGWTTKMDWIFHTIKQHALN
SRSF protein kinase 1 (Homo sapiens), sequence (Q96SB4 whole entry, canonical isoform): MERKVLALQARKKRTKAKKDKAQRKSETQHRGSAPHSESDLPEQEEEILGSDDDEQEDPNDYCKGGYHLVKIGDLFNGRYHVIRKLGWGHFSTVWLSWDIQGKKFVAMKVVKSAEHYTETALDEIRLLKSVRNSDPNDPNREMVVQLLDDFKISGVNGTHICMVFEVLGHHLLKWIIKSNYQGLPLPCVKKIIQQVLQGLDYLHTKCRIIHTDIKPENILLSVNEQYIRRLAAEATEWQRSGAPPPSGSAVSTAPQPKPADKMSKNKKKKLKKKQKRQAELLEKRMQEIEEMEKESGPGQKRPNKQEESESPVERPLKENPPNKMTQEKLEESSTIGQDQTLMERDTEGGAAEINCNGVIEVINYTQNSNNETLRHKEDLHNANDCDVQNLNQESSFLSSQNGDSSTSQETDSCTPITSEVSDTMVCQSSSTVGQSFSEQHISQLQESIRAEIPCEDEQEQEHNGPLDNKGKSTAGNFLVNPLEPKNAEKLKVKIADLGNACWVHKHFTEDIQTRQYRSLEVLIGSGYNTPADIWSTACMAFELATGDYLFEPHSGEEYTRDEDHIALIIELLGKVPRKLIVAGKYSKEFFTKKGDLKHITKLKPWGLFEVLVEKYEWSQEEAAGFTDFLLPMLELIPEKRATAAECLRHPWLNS

Row | SMILES | inhibition [1] | inhibition [2] | inhibition [3] | inhibition [4] | inhibition [5] | inhibition [6] | inhibition [7] | inhibition [8] | inhibition [9] | inhibition [10]
1 | CNC(=O)c1sc(-n2cnc3cc(OC)c(OC)cc32)cc1OCc1ccccc1C(F)(F)F | 1.74% | -2.64% | -0.97% | 3.44% | 4.4% | 0.73% | 6.41% | 6.54% | 0.66% | -7.75%
2 | CS(=O)(=O)Nc1ccc(-c2cc(-c3ccccc3)cc(C(N)=O)c2N)cc1 | 1.43% | -1.01% | -1.76% | 3.24% | 3.21% | 3.22% | 3.77% | 0.42% | -0.01% | -1.73%
3 | Nc1nccc(-c2c(-c3ccc(F)cc3)ncn2C2CCNCC2)n1 |  | 1.49% and -1% | -0.09% and 0.83% | -3.2% and 3.79% | 1.34% and 1.58% | -0.68% and 4.92% | 6.51% and 6.41% | 0.69% and 2.98% | -2.46% and -0.82% | -0.52% and 0.67%
4 | CS(=O)(=O)CCNCc1ccc(-c2ccc3ncnc(Nc4ccc(OCc5ccccc5)cc4)c3c2)o1 | 2.57% | -2.16% | -2.56% | 2.93% | 4.79% | 0.74% | 2.65% | 0.91% | 0.45% | -0.6%
5 | Cn1c(-c2nonc2N)nc2cnccc21 | 2.23% | -3.06% | -4.33% | 1.04% | 3.15% | 1.35% | 1.72% | 1.38% | -3.7% | -0.45%
6 | COc1cccc(Nc2nccc(-c3cnn4ncccc34)n2)c1 | 9.23% | -0.98% | 4.98% | 3.25% | 17% | 3.95% | 19.1% | -0.93% | 11.1% | 0.27%
7 | CC1=C(C(=O)Nc2ccc3[nH]ncc3c2)C(c2ccc(F)cc2)N=C(c2ccc(C(F)(F)F)nc2)N1 (centres undefined) | 1.85% | -1.07% | -0.7% | 2.87% | 4.33% | 2.9% | 4.49% | 4.33% | -3.27% | -0.6%
8 | CC1=C(C(=O)Nc2ccc3[nH]nc(C)c3c2)C(c2ccc(C(F)(F)F)cc2)CC(=O)N1 (centres undefined) | 2.82% | -1.2% | -2.95% | 2.05% | 2.21% | 2.89% | 3.84% | 4.33% | -1.82% | 0.96%
9 | CC1(C)CC(n2cnc(-c3ccc(F)cc3)c2-c2ccnc(N)n2)CC(C)(C)N1 | 2.44% | 0.72% | -1.12% | 4.34% | 4.5% | 5.71% | 6.91% | 0.64% | -1.54% | 1.98%
10 | CS(=O)(=O)Nc1ccc(-c2ccc3c(NC(=O)C4CC4)n[nH]c3c2)cc1 | 2.05% | -1.28% | -3.34% | 2.67% | 4.34% | 0.92% | 1.63% | -0.54% | -0.98% | 2.34%
11 | CN1CCC(C(=O)Nc2n[nH]c3nc(-c4ccc(O)cc4)c(Br)cc23)CC1 | 7.35% and 7.26% | -0.9% and -1.12% | 0.97% and -0.81% | 4.19% and 1.14% | 2.06% and 2.14% | 1.92% and 0.51% | 1.89% and 0.99% | 2.14% | -0.62% and 1.07% | 1.72% and 4.51%
12 | Fc1cccc(COc2ccc(Nc3ncncc3C#Cc3ccccc3)cc2Cl)c1 | 2.58% | -0.38% | 3.43% | 3.88% | 2.67% | 1.53% | 1.09% | 1.02% | -1.52% | 1.58%
13 | CCS(=O)(=O)c1ccc(OC)c(Nc2ncc(-c3cccc(C(C)=O)c3)o2)c1 | 1.14% | -0.6% | 4.89% | 2.7% | 1.8% | 0.22% | -1.96% | 2.44% | -1.58% | 13.1%
14 | Nc1ncnc2occ(-c3ccc(NC(=O)Nc4cc(C(F)(F)F)ccc4F)cc3)c12 | 52% and 44.9% | 1.86% and 3.34% | 28.9% and 22% | 0.21% and -1.3% | 1.36% and 0.28% | 1.09% and -2.88% | 2.46% and -0.2% | 0.95% and 17.2% | 10.9% and 7.67% | 3.31% and 0.73%
15 | CN(C)CCNC(=O)Nc1ccc(N(C)c2ccnc(Nc3ccc(CS(C)(=O)=O)cc3)n2)cc1 | 2.24% | -1.44% | -2.68% | 2.6% | 3.13% | 2.63% | 5.9% | 2.65% | 15.7% | 0.26%
16 | CCS(=O)(=O)c1ccc(OC)c(Nc2ncc(-c3cccc(F)c3)o2)c1 | 4.78% | -0.63% | 0.45% | 5.95% | 5.75% | 2.23% | 4.91% | 0.49% | -1.64% | -1.2%

Row | SMILES | inhibition [1] | inhibition [2] | inhibition [3] | inhibition [4] | inhibition [5] | inhibition [6] | inhibition [7] | inhibition [8] | inhibition [9] | inhibition [10]
17 | Nc1nonc1-c1nc2cnccc2n1C1CC1 | 3.34% and 3.65% | -1.33% and -0.52% | -1.72% and -0.89% | 2.95% and 6.82% | 3.77% and 8% | 1.84% and 8.17% | 2.3% and 9.78% | 0.74% and 1.33% | -6.41% and 0.29% | -1.72% and 0.56%
18 | COC(=O)Nc1nc2ccc(Oc3ccc(NC(=O)Nc4cc(C(F)(F)F)ccc4F)cc3)cc2s1 | 2.85% | -1.59% | -2.01% | -0.49% | 2.51% | 1.44% | 6.58% | -2.75% | -0.16% | -0.71%
19 | COc1ccccc1-c1cc(/C=C2\C(=O)Nc3ncc(Br)cc32)cc(Br)c1O | 4.01% | -2.27% | -5.25% | 8.24% | 18.6% | 7.45% | 13.9% | -5.01% | 7.13% | 0.8%
20 | COc1cc2c(cc1Nc1nc(Nc3cccc(F)c3C(N)=O)c3cc[nH]c3n1)N(C(=O)CN1CCN(C(C)C)CC1)CC2 | 2.81% | -3.13% | -1.66% | 0.54% | 0.15% | -1.97% | -0.26% | -0.22% | 0.87% | 0.42%
21 | CNC(=O)c1cncc(/C=C/c2ccccc2C)c1 | 1.72% | -0.49% | 2.3% | 2.18% | 2.76% | 1.24% | 0.42% | -3.61% | 7.59% | 0.67%
22 | O=C1Nc2ccccc2/C1=C1\CCc2cc(O)ccc21 | 4.17% | -1.97% | -3.93% | 3.67% | 6.82% | 2.68% | 5.45% | -5.42% | -0.12% | 1.98%
23 | COc1c(C(N)=O)cc(-c2ccc(Cl)cc2)cc1-c1ccc(S(N)(=O)=O)cc1 | 5.43% | -3.03% | -1.89% | 4.8% | 2.59% | 0.32% | 1.67% | 0.85% | 3.11% | 0.56%
24 | Cc1cc(O)cc(C)c1/C=C/c1cncc(C(N)=O)c1 | 1.72% | -2.4% | -0.6% | 0.88% | 3.67% | 0.87% | 2.16% | 0.44% | -1.46% | -0.95%
25 | COc1ccc2ncn(-c3cc(O[C@H](C)c4ccccc4C(F)(F)F)c(C(N)=O)s3)c2c1 | -0.21% | -0.66% | -1.2% | 0.29% | 4.81% | 2.14% | 12.2% | -1.47% | 1.85% | -1.01%
26 | CNC(=O)c1ncccc1Nc1nc(Nc2cc3c(cc2OC)CCCN3C(=O)CN(C)C)nc2[nH]ccc12 | 2.94% | -1.98% | -0.43% | 3.55% | 1.58% | 1.46% | 4.15% | -2.24% | 1.56% | 3.95%
27 | Cc1nnc(-c2cccc(-c3ccc(C(=O)NCC4CC4)cc3)c2)o1 | 2.67% | -0.9% | 2.29% | 2.25% | 2.72% | -0.87% | -2.41% | -0.63% | -1.44% | -1.27%
28 | COc1cc(N2CCN(C(C)C)CC2)ccc1Nc1nc(Nc2cccc(F)c2C(=O)O)c2cc[nH]c2n1 | 1.52% | -1.29% | 5.69% | 2.86% | 4.42% | -0.59% | -3.11% | 2.44% | 0.72% | -1.3%
29 | N#Cc1cccc(Nc2ncc(-c3ccccc3)o2)c1 | 1.79% | -1.82% | 0.42% | 0.88% | -1.04% | -0.63% | -0.04% | -0.3% | -1.82% | 1.65%
30 | N#Cc1ccc2c(-c3ccnc(NC4CC4)n3)c(-c3ccc(F)cc3)nn2c1 | 1.13% | -1.5% | -2.4% | 0.7% | 0.6% | -0.45% | -0.14% | -2.01% | -0.71% | 3.55%
31 | O=C(O[C@H]1CN[C@H](C#Cc2cc3ncnc(Nc4ccc(OCc5cccc(F)c5)c(Cl)c4)c3s2)C1)N1CCOCC1 | 3.47% | -2% | 0.44% | 4.94% | 26.9% | 3.37% | 15.8% | -0.81% | 1.44% | 0.99%
